In PubChem BioAssay (Tox21):
Where “and” joins values, the source holds several entries; their conditions need not be identical. Equal values may be shown once. Values without a mark were called inactive. Inconclusive results are not listed. Entries that show only a call come without a potency. Calls of active or inactive are those of the source. Unless noted, the call rests on the fitted dose curve; in most records, active means well fitted curve in the direction sought with a large enough effect in the repeat runs; inconclusive means weak or mixed curves; inactive means no such curve, though single readings can be large; an effect the other way counts as inactive or inconclusive.

Legend:
[1] = target: Thyrotropin receptor (Homo sapiens) (UniProt P16473); assay: qHTS assay to identify small molecule antagonists of the thyroid stimulating hormone receptor (TSHR) signaling pathway (AID 1259385; calls by dose curve; further: nearly all actives have a fitted effect of over 20% in size; further: potency means the concentration at half of the fitted maximal effect)
Chain of Thyrotropin receptor (Homo sapiens) (P16473 whole entry, looked up): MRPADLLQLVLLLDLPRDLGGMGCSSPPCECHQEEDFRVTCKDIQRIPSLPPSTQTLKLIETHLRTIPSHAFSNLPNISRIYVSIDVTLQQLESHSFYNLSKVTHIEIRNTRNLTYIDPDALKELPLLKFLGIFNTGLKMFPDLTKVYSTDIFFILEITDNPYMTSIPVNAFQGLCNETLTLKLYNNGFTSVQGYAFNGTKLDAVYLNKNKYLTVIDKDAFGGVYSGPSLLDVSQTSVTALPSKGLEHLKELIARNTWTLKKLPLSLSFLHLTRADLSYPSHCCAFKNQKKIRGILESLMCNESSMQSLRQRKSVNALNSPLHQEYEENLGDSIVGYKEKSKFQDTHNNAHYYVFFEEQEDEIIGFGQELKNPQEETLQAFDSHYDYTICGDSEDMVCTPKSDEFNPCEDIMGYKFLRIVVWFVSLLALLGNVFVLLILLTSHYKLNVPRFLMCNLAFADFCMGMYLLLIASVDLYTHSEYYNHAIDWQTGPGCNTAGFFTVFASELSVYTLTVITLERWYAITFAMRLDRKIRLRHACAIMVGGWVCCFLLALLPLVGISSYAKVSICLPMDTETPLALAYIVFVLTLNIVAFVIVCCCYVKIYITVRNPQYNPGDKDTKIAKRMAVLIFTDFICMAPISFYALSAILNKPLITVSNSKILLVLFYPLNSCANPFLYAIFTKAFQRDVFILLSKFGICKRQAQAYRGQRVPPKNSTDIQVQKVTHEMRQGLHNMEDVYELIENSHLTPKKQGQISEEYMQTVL
How it was run: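 TSHR-HEK293 cells were plated and held 18 h at 37C/5% CO2, then given compound plus Ro20-1724 and stimulated with TSH at 1.5 ng/mL final. After 30 min at room temperature, cAMP was detected with cAMP-d2/anti-cAMP-cryptate (1 h) by fluorescence.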

[2] = target: Progesterone receptor (Homo sapiens) (UniProt P06401); assay: qHTS assay to identify small molecule agonists of the progesterone receptor (PR) signaling pathway (AID 1346784; calls by dose curve; further: nearly all actives have a fitted effect of over 30% in size)
Chain of Progesterone receptor (Homo sapiens) (P06401 whole entry, looked up): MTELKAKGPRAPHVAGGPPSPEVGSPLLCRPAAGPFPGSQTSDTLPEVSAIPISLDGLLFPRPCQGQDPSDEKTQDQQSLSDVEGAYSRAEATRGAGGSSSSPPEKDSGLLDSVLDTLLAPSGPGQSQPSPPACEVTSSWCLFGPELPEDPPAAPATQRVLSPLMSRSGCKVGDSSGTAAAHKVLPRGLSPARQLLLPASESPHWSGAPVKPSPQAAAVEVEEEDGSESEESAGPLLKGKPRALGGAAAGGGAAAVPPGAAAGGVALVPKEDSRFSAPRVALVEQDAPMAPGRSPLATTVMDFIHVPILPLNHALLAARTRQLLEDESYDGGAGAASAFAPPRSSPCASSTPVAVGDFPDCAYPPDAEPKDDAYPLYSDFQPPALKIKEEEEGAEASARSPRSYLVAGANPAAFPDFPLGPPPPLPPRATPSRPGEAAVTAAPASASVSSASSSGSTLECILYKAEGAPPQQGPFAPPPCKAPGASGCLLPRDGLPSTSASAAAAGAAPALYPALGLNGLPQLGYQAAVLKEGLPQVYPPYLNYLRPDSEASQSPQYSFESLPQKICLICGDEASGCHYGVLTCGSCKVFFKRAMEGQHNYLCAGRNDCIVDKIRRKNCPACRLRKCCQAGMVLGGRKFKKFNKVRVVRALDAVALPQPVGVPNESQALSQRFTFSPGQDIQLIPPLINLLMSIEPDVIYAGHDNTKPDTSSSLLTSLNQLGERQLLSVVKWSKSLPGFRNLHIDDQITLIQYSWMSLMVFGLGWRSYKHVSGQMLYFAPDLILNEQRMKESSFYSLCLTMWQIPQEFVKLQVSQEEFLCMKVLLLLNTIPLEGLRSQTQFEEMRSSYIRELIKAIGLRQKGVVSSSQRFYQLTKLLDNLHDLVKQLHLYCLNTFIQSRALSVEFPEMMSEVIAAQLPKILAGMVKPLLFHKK
How it was run: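 Seed PR-UAS-bla HEK 293T cells (2% charcoal-stripped FBS), incubate 6 hr at 37C; add compounds in DMSO, 16 hr at 37C; add LiveBLAzer B/G substrate, 2 hr RT; read fluorescence intensity.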

[3] = qHTS assay to identify small molecule antagonists of the progesterone receptor (PR) signaling pathway - cell viability counter screen (AID 1346798); further: nearly all actives have a fitted effect of over 50% in size; further: potency means the concentration at half of the fitted maximal effect
How it was run: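 Measures cytotoxicity in parallel with the PR antagonist reporter read: HEK293T PR-UAS-bla cells get compound and R5020 for 16 hr, and remaining viable cells are quantified by CellTiter-Glo luminescence.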

[4] = qHTS assay to identify small molecule agonists of the progesterone receptor (PR) signaling pathway - cell viability counter screen (AID 1346799; calls by dose curve; further: nearly all actives have a fitted effect of over 45% in size; further: potency means the concentration at half of the fitted maximal effect)
How it was run: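 Using the same plates as the PR reporter screen, HEK293T PR-UAS-bla cells received compounds for 16 hr at 37C and were then lysed with CellTiter-Glo; luminescence was read 30 min later at room temperature.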

[5] = qHTS assay to identify small molecule agonists of the TGF-beta/Smad signaling pathway - cell viability counter screen (AID 1346829); further: top concentration of the series differs between compounds; nearly all actives have a fitted effect of over 45% in size
How it was run: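 Tox21 qHTS format: SBE-bla HEK 293T cells treated with DMSO-dissolved compounds for 5 hr; CellTiter-Glo luminescence after 30 min at room temperature.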

[6] = qHTS assay to identify small molecule agonists of the TGF-beta/Smad signaling pathway (AID 1346859; active means well fitted activation curve with a large enough effect in the signal ratio in the repeat runs, not every such curve was filed as active; the % refers to the signal ratio; further: series mostly up to about 77 µM)
How it was run: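 Beta-lactamase reporter activity downstream of Smad binding elements was measured in stably transfected HEK 293T cells; compounds were incubated for 5 hr, substrate for 2 hr at room temperature.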

[7] = target: Thyrotropin-releasing hormone receptor (Homo sapiens) (UniProt P34981); assay: qHTS assay to identify small molecule antagonists of the thyrotropin-releasing hormone receptor (TRHR) signaling pathway (AID 1346877; active means well fitted inhibition curve with a large enough effect in the repeat runs, not every such curve was filed as active; further: series mostly up to about 51 µM)
Chain of Thyrotropin-releasing hormone receptor (Homo sapiens) (P34981 whole entry, looked up): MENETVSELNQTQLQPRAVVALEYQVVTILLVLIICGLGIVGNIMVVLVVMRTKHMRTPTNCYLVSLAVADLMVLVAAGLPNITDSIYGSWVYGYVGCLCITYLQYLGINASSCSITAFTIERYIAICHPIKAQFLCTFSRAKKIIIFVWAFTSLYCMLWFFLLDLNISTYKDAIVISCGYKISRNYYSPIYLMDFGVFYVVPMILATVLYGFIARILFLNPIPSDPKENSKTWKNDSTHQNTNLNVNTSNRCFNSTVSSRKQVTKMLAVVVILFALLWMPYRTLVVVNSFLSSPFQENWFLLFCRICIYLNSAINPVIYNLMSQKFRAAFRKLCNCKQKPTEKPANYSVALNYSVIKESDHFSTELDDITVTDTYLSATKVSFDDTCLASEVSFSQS
How it was run: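 HEK293/TRHR cells, 18 h, 37 °C; Ca2+ dye 2 h; cpd 5 min RT; TRH 1 nM final; fluorescence read 3 min, 1 s intervals; 15 concs, triplicate.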

[8] = target: Thyrotropin-releasing hormone receptor (Homo sapiens) (UniProt P34981); assay: qHTS assay to identify small molecule agonists of the thyrotropin-releasing hormone receptor (TRHR) signaling pathway (AID 1346891; calls by dose curve;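 further: HEK293 cells expressing TRHR with calcium dye readout; series mostly up to about 58 µM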)
How it was run: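 Overnight-plated (18 h, 37 °C, 5% CO2) TRHR-Hek293 cells; 2 h calcium dye at 37 °C; compound in DMSO; 3-min kinetic fluorescence read.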

[9] = Human pregnane X receptor (PXR) small molecule agonists, qHTS cell viability counter screen (AID 1346977); further: nearly all actives have a fitted effect of over 50% in size; further: potency means the concentration at half of the fitted maximal effect
How it was run: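 After a 5hr pre-incubation, PXR-Luc HepG2 cells received compounds plus positive control in DMSO and were kept 24hr at 37C. Cell viability was quantified by fluorescence from CellTiter-Fluor added for the final hour.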

[10] = Caspase-3/7 induction in HepG2 cells by small molecules, qHTS assay (AID 1346978); further: nearly all actives have a fitted effect of over 15% in size; further: potency means the concentration at half of the fitted maximal effect
How it was run: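 Wild-type HepG2 cells (2,000/well) were settled 5 h at 37 C, 5% CO2, then exposed to compounds in DMSO for 17 h. Caspase-3/7 activity was read by luminescence 30 min after adding Caspase-Glo 3/7 reagent at room temperature.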

[11] = Caspase-3/7 induction in CHO-K1 cells by small molecules, qHTS cell viability counter screen (AID 1346979); further: nearly all actives have a fitted effect of over 35% in size; further: potency means the concentration at half of the fitted maximal effect
How it was run: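 Multiplexed with Caspase-Glo 3/7 in CHO-K1 cells, this counter screen added CellTiter-Fluor after 16hr of compound exposure and recorded fluorescence 1hr later.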

[12] = Caspase-3/7 induction in CHO-K1 cells by small molecules, qHTS assay (AID 1346980); further: nearly all actives have a fitted effect of over 15% in size
How it was run: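 Wild-type cells were seeded at 1,500 per well and settled 5 hr at 37 C, 5% CO2, then exposed to DMSO-dissolved compounds for 17 hr. Caspase-Glo 3/7 reagent was added, and luminescence was read after 30min at room temperature.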

[13] = Caspase-3/7 induction in HepG2 cells by small molecules, qHTS cell viability counter screen (AID 1346981); further: nearly all actives have a fitted effect of over 30% in size; further: potency means the concentration at half of the fitted maximal effect
How it was run: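 Fluorescence read-out of live-cell protease activity (CellTiter-Fluor) after 1 hr with reagent. This was measured in the same wells as the caspase-3/7 luminescence, on HepG2 cells exposed to DMSO-dissolved compounds for 16 hr at 37 C.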

[14] = target: Nuclear receptor subfamily 1 group I member 2 (Homo sapiens) (UniProt O75469); assay: Human pregnane X receptor (PXR) small molecule agonists, qHTS assay (AID 1346982); further: nearly all actives have a fitted effect of over 35% in size; further: potency means the concentration at half of the fitted maximal effect
Chain of Nuclear receptor subfamily 1 group I member 2 (Homo sapiens) (O75469 whole entry, looked up): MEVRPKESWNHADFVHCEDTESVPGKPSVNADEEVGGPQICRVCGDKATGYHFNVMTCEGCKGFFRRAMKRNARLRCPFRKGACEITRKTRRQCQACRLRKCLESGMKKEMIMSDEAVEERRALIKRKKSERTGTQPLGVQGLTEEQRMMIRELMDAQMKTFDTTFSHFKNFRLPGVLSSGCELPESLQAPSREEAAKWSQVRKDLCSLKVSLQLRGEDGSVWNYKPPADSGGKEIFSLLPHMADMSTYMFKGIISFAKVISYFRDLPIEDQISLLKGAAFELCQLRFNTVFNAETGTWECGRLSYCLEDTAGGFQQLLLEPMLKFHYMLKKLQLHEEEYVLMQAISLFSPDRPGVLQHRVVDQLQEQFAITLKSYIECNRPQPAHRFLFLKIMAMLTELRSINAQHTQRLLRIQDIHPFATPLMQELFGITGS
How it was run: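 HepG2 PXR-Luc reporter line, 5% charcoal-stripped FBS; 5 hr pre-incubation, compound (DMSO) 24 hr at 37 C/5% CO2; ONE-Glo 30 min RT; luminescence read-out.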

[15] = target: Progesterone receptor (Homo sapiens) (UniProt P06401); assay: qHTS assay to identify small molecule antagonists of the progesterone receptor (PR) signaling pathway (AID 1346795; active means well fitted inhibition curve with a large enough effect in the signal ratio in the repeat runs, not every such curve was filed as active; the % refers to the signal ratio; further: potency means the concentration at half of the fitted maximal effect)
How it was run: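 Screening used a GripTite HEK293T line with PR-responsive UAS-beta-lactamase. Cells were challenged with compound in the presence of 1 nM R5020 final for 16 hr at 37C; B/G FRET substrate, 2 hr room temperature, fluorescence.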

[16] = qHTS assay to identify small molecule antagonists of the TGF-beta/Smad signaling pathway - cell viability counter screen (AID 1346824); further: nearly all actives have a fitted effect of over 50% in size
How it was run: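 SBE-bla HEK 293T cells were plated overnight at 37 C, then given compounds in DMSO plus TGF-beta1 (added as 0.25 ng/mL solution) for 5 hr. After the bla read, CellTiter-Glo was added to the same wells and luminescence read after 30 min at room temperature.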

[17] = target: Nuclear receptor subfamily 1 group I member 2 (Rattus norvegicus) (UniProt Q9R1A7); assay: Rat pregnane X receptor (rPXR) activation by small molecules, qHTS assay (AID 1346983); details: rPXR luciferase reporter cells, One-Glo luminescence, 24 h; hits give high values; further: nearly all actives have a fitted effect of over 20% in size
Chain of Nuclear receptor subfamily 1 group I member 2 (Rattus norvegicus) (Q9R1A7 whole entry, looked up): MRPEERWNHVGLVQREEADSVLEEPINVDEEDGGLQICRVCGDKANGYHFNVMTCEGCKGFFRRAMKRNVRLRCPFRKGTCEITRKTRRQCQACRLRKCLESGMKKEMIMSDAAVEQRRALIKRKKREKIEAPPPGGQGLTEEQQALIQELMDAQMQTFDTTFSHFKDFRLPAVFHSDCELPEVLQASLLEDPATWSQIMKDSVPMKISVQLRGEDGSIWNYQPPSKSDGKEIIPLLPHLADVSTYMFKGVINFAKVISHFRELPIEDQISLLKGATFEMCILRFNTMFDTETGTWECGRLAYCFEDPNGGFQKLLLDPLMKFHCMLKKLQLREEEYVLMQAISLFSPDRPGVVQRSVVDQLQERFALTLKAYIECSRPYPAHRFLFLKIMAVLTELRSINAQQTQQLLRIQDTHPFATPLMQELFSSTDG
How it was run: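 Cell-based rPXR luciferase reporter assay, 2,000 cells per well, rested 5hr at 37 C before compound addition in DMSO, then 24 hr at 37 C. One-Glo reagent was added and luminescence read after 30 min at room temperature.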

[18] = target: Nuclear receptor subfamily 1 group I member 2 (Homo sapiens) (UniProt O75469); assay: CYP3A4 induction through human pregnane X receptor (PXR) by small molecules, qHTS assay (AID 1346984); further: nearly all actives have a fitted effect of over 40% in size
How it was run: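 HepG2-derived DPX-2 line carrying PXR plus a CYP3A4-promoter luciferase reporter; cells plated 5 hr, compound-exposed 24 hr at 37C. CYP3A4 activity probed with 3uM (final) Luciferin-IPA for 3hr, then luciferase read after One-Glo.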

[19] = target: Nuclear receptor subfamily 1 group I member 2 (Homo sapiens) (UniProt O75469); assay: Human pregnane X receptor (PXR) activation by small molecules, qHTS assay (AID 1346985); further: nearly all actives have a fitted effect of over 40% in size
How it was run: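 DPX-2 cells (HepG2 co-transfected with a PXR response element and a CYP3A4-promoter luciferase construct) were seeded at 2,000 per well, rested 5 hr at 37C, then exposed to DMSO-dissolved compounds for 24 hr. Activation was read as luciferase luminescence.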

Row | Compound | Potency [1] | Potency [2] | Potency [3] | Potency [4] | outcome [5] | outcome [6] | outcome [7] | outcome [8] | Potency [9] | Potency [10] | Potency [11] | outcome [12] | Potency [13] | Potency [14] | Potency [15] | Potency [16] | max activation [17] [%] | Potency [18] | Potency [19]
1 | C=C1CC[C@H]2C[C@@H]1C2(C)C | inactive | inactive | inactive | inactive | inactive | inactive | inactive | inactive | inactive | inactive | inactive | inactive | inactive | inactive |  |  |  |  | 
2 | CN(C)CCCN1c2ccccc2CCc2ccc(Cl)cc21 | 68.6 µM (active) and 29.8 µM (active) | inactive | 34.4 µM (active) and 29.8 µM (active) | 30.6 µM (active) and 23.7 µM (active) |  | inactive | inactive | inactive | 30.6 µM (active) and 29.8 µM (active) | 61.1 µM (active) | 68.6 µM (active) and 29.8 µM (active) |  | 61.1 µM (active) and 29.8 µM (active) |  | 26.6 µM (active) | inactive |  |  | 
3 | CC(=O)OCC(=O)[C@@]1(O)CCC2C3CCC4=CC(=O)CC[C@]4(C)C3[C@@H](O)C[C@@]21C (stereo partly specified) | inactive |  | inactive | inactive | inactive | inactive |  |  | inactive | inactive | inactive | inactive | inactive | inactive |  | inactive |  |  | 
4 | ClC(Cl)(Br)Br | inactive | inactive |  | inactive | inactive | inactive |  |  | inactive | inactive | inactive |  | inactive | inactive | inactive | inactive |  |  | 
5 | CC(C)(C)c1ccc(O)c(O)c1 | inactive |  |  |  | inactive | inactive |  | inactive | inactive | inactive | 63.2 µM (active) and 57.7 µM (active) | inactive |  | 63.2 µM (active) and 27.3 µM (active) | 50.2 µM (active) and 44.5 µM (active) | inactive |  |  | 
6 | Nc1nc2c(ncn2COC(CO)CO)c(=O)[nH]1 | inactive | inactive | inactive | inactive |  | inactive | inactive | inactive | inactive | inactive | inactive | inactive | inactive | inactive | inactive | inactive | 0.872 | inactive | inactive
7 | C[C@@H]1CCN(C(=O)[C@H](CCCN=C(N)N)NS(=O)(=O)c2cccc3c2NC[C@H](C)C3)[C@@H](C(=O)O)C1 | inactive | inactive | inactive |  | inactive | inactive | inactive | inactive | inactive | inactive | inactive |  | inactive | inactive | inactive | inactive | -0.172 | inactive | inactive
8 | CCC=O | inactive | inactive | inactive | inactive | inactive | inactive |  |  | inactive | inactive | inactive | inactive | inactive | inactive |  | inactive |  |  | 
9 | CC(C)NCCCC1(C(N)=O)c2ccccc2-c2ccccc21 | inactive |  | inactive | inactive |  | inactive |  | inactive | inactive | inactive | inactive |  | inactive | 23.7 µM (active) |  | inactive |  |  | 
